According to PubChem BioAssay (NCATS):
Inconclusive results are not listed. Calls of active or inactive are those of the source. The call rests on the fitted dose curve; in most records, active means well fitted curve in the direction sought with a large enough effect; inconclusive means small, poorly fitted or top-dose-only effect, or another doubt; inactive means no such curve, though single readings can be large; an effect the other way counts as inactive or inconclusive. Where a SMILES comes first, the peptide text is derived from it. The star is where a group is joined. AFC = O=c1cc(C(F)(F)F)c2ccc(N*)cc2o1

Legend:
[1] = target: Phospholipid hydroperoxide glutathione peroxidase GPX4 (Homo sapiens) (UniProt P36969); assay: Primary qHTS Assay for Inhibitors of Recombinant Selenoprotein Glutathione Peroxidase 4 (GPX4) (AID 1845192); further: nearly all actives have a fitted effect of over 65% in size; further: potency means the concentration at half of the fitted maximal effect; on activity change, negative = inhibition: series mostly up to about 50 µM; on the % scale 0 is the no-effect control and ±100 the full control effect
Chain of Phospholipid hydroperoxide glutathione peroxidase GPX4 (Homo sapiens) (P36969 whole entry, looked up): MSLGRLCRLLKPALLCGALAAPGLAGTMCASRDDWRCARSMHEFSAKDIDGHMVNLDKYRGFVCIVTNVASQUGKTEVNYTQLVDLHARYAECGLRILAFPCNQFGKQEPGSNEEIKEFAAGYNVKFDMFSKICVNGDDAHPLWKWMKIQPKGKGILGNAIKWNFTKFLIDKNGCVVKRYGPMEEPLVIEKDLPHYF
Outline: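 qHTS, GR-coupled: GPX4 200 nM + cpd 30 min RT → GSH 1 mM, NADPH 0.5 mM, GR 100 nM → CHP 0.5 mM start; fluor 340/450 at t0 and t15 min; no-enzyme wells as control.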

[2] = target: Luciferin 4-monooxygenase (Photinus pyralis) (UniProt P08659); assay: Primary firefly luciferase (FLuc) qHTS assay for identification of artifact compounds. (AID 1845220); further: nearly all actives have a fitted effect of over 60% in size;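 on activity change, negative = inhibition: series mostly up to about 54 µM; plate controls were DMSO vehicle for no effect and no enzyme for full effect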
Outline: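 In this counter-screen for luciferase artifacts, test compounds met substrate (10 uM each luciferin and ATP) before 10 nM enzyme started the reaction. Light output was measured 5 min later.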

[3] = Primary fluorescence-based thiol-reactive (MSTI) qHTS assay for identification of artifact compounds. (AID 1845221); further: nearly all actives have a fitted effect of over 65% in size; further: potency means the concentration at half of the fitted maximal effect;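 on activity change, negative = thiol reactive: series mostly up to about 54 µM; thiol-reactive compounds lower the probe fluorescence signal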
Outline: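 In PBS pH 7.4 with 2% DMSO, each compound met 4 uM MSTI for one hour at ambient temperature, shielded from light, before fluorescence detection.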

[4] = test system: Nanoluciferase (engineered Oplophorus gracilirostris luciferase); assay: Primary Nanoluciferase (NLuc) qHTS assay for identification of artifact compounds. (AID 1845222); further: potency means the concentration at half of the fitted maximal effect;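 on activity, negative = inhibition: NLuc secreted into diluted conditioned medium of S16 cells; series mostly up to about 54 µM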
Outline: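 Using secreted nanoluciferase in S16 culture medium (0.22 um filtered, 1:55 dilution), compounds were preincubated 15 min at RT. Signal was generated with Nano-Glo reagent (1:100) over 5 min.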

[5] = Primary redox qHTS assay for identification of artifact compounds. (AID 1845223);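 further: 0% = DMSO and 100% = reference compound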
Outline: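 Redox-cycling detection via DTT (250 uM final) oxidation coupled to Amplex Red (25 uM)/HRP (250 mU/mL) in HBSS. 15 min preincubation plus 30 min after DTT, room temperature. Ex/Em 525/598 nm; 4-parameter Hill fit against DMSO and 10 uM DA3003.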

[6] = target: Cytochrome P450 3A4 (Homo sapiens) (UniProt P08684); assay: qHTS for inhibitors of CYP3A4 against the NCATS DSHEA and TCM libraries (AID 1919971);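 further: on the % scale 0 is the no-effect control and ±100 the full control effect; inhibition lowers luminescence from luciferin made by CYP3A4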
Chain of Cytochrome P450 3A4 (Homo sapiens) (P08684 whole entry, looked up, canonical isoform): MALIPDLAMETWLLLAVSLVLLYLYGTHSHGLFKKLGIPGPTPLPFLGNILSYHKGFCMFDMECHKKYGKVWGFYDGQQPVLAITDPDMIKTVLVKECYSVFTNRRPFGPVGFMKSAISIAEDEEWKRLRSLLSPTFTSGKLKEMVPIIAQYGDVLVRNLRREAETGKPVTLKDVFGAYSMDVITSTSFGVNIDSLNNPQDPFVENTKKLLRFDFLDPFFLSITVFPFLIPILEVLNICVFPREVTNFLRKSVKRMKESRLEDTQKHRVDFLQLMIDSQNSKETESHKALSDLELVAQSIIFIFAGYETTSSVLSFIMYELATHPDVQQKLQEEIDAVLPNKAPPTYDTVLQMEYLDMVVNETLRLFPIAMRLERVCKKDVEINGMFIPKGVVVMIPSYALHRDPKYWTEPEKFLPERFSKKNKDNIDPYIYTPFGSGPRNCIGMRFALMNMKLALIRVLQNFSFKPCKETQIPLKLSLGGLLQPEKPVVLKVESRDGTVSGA
Outline: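 Each CYP isoform and its pro-luciferin substrate, at isoform-specific final concentrations, were preincubated 15 min at RT with substances. NADPH regeneration solution (1x) started a 30-45 min reaction, and P450-Glo luminescence was read.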

[7] = target: Cytochrome P450 2D6 (Homo sapiens) (UniProt P10635); assay: qHTS for inhibitors of CYP2D6 against the NCATS DSHEA and TCM libraries (AID 1919972); further: on the % scale 0 is the no-effect control and ±100 the full control effect
Chain of Cytochrome P450 2D6 (Homo sapiens) (P10635 whole entry, looked up): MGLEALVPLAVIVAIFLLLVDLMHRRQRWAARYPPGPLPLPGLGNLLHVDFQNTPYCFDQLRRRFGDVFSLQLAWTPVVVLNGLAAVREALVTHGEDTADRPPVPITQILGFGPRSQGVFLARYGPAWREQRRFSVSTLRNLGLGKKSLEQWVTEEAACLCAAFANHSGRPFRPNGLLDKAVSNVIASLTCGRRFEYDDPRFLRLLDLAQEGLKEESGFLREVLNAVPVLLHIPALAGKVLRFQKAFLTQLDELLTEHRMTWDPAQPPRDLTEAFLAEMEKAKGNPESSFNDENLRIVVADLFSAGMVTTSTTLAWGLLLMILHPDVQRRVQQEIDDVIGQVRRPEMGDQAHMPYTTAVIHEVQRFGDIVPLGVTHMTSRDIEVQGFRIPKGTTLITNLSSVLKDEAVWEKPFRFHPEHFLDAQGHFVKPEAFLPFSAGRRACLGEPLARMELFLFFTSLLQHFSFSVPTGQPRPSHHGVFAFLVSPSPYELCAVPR
Outline: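 CYP2D6 enzyme with pro-luciferin substrate in manufacturer buffer (typically 100 mM KPO4), preincubated 15 min RT with substances (most at 19.5 nM upward); NADPH regeneration system (1x) started 30–45 min RT reaction; P450-Glo luminescence read after 30 min; quinidine as intraplate control.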

Cc1ccc(F)cc1C(=O)Nc1ccc(C(=O)N2Cc3cccn3Cc3ccccc32)c(Cl)c1
inactive: Potency [1] | Potency [2] | Potency [3] | Potency [4] | Potency [5]

O=C(O)Cc1ccc2oc(-c3ccc(NC(=O)/C=C/c4ccc(Br)cc4)c(F)c3)nc2c1
inactive: Potency [1] | Potency [2] | Potency [3] | Potency [4] | Potency [5]

NC(=O)Nc1cc(-c2cccc(F)c2)sc1C(=O)NC1CCCNC1 (stereo unspecified)
inactive: Potency [1] | Potency [2] | Potency [3] | Potency [4] | Potency [5]

C[C@@H]1C(=O)O[C@H]2[C@@H](O)C34[C@H]5C[C@@H](C(C)(C)C)C36[C@@H](OC(=O)[C@@H]6O)O[C@@]4(C(=O)O5)[C@@]12O (stereo partly specified)
inactive: Potency [1] | Potency [2] | Potency [3] | Potency [4] | Potency [5]

Cc1cc(C)nc(NS(=O)(=O)c2ccc(NC(=S)NC(=O)COc3ccc(Br)cc3Cl)cc2)n1
inactive: Potency [1] | Potency [2] | Potency [3] | Potency [4] | Potency [5]

COC(C(=O)N1Cc2[nH]nc(NC(=O)c3ccc(N4CCN(C)CC4)cc3)c2C1)c1ccccc1 (stereo unspecified)
inactive: Potency [1] | Potency [2] | Potency [3] | Potency [4] | Potency [5]

O=C(Nc1ccc(S(=O)(=O)Nc2nccs2)cc1)C(c1ccccc1)c1ccccc1
inactive: Potency [1] | Potency [2] | Potency [3] | Potency [4] | Potency [5]

CC1(C)CC[C@]2(C(=O)O)[C@H](O)C[C@]3(C)C(=CCC4[C@@]5(C)CC[C@H](O[C@@H]6O[C@H](CO[C@@H]7OC[C@H](O)[C@H](O)[C@H]7O[C@@H]7OC[C@@H](O)[C@H](O)[C@H]7O)[C@@H](O)[C@H](O)[C@H]6O[C@@H]6O[C@H](CO)[C@@H](O)[C@H](O)[C@H]6O)C(C)(C)C5CC[C@]43C)[C@@H]2C1 (stereo partly specified)
inactive: Potency [1] | activity change, negative = inhibition [2] 0.747% [at 11.6 µM] | activity change, negative = thiol reactive [3] 242% [at 11.5 µM] | activity, negative = inhibition [4] 3.21% [at 11.6 µM] | redox activity (% of DA3003) [5] 15.6% [at 11.5 µM]

CNC(=O)c1ccccc1Nc1nc(Nc2ccc3c(c2OC)CCCC(N2CCN(CCO)CC2)C3)ncc1Cl (stereo unspecified)
inactive: Potency [1] | Potency [2] | Potency [3] | Potency [4] | Potency [5]

COc1ccc(CNC(=O)c2cc(-c3cncc(C)c3)ncc2-c2nccs2)nc1OC
inactive: Potency [1] | Potency [2] | Potency [3] | Potency [4] | Potency [5]

COC(=O)N[C@H](C(=O)N1[C@@H]2CC[C@@H](C2)[C@H]1c1nc2ccc(-c3ccc4c(c3)C(F)(F)c3cc(-c5cnc([C@@H]6CCC7(CC7)N6C(=O)[C@@H](NC(=O)OC)C(C)C)[nH]5)ccc3-4)cc2[nH]1)C(C)C
inactive: Potency [1] | Potency [2] | Potency [3] | Potency [4] | Potency [5]

CC(C)=CCC(O)/C(C)=C/CO[C@@H]1O[C@H](CO)[C@@H](O)[C@H](O)[C@H]1O (stereo partly specified)
inactive: Potency [1] | Potency [2] | Potency [3] | Potency [4] | Potency [5] | outcome [6] | outcome [7]

CS(=O)(=O)c1ccc(-c2nnc(/C=C/c3nnc(-c4ccc(C#N)cc4)o3)n2-c2ccccc2Cl)nc1
inactive: Potency [2] | Potency [3] | Potency [5]
active: Potency [4] 12 µM

CC(C)CC1NC(=O)C2CC3(O)c4ccccc4NC3N2C1=O (stereo unspecified)
inactive: Potency [1] | Potency [2] | Potency [4]

N#Cc1ccc(-c2cnc3[nH]cc(NC(=O)c4cccnc4)c3c2)cc1
inactive: Potency [1] | Potency [2] | Potency [4] | Potency [5]

OC[C@H]1O[C@@H](OCCc2ccccc2)[C@H](O[C@@H]2OC[C@](O)(CO)[C@H]2O)[C@@H](O)[C@@H]1O
inactive: Potency [1] | Potency [4] | Potency [5]

O=C1OCC(c2ccccc2)=C1Cc1ccccc1
inactive: Potency [1] | Potency [2] | Potency [3] | Potency [5]

CCc1c(C)nc2c(-c3cnn(-c4cc(CO)ccn4)c3)c[nH]n2c1=O
inactive: Potency [2] | Potency [4] | Potency [5]

CO[C@@H](C)Cn1c(=O)n(C)c2cnc3ccc(-c4cncc(C(C)(C)O)c4)cc3c21
inactive: Potency [2] | Potency [3] | Potency [4] | Potency [5]

COc1cc2nc(N3CCCC3)nc(NCCCCCN3CCCC3)c2cc1OC
inactive: Potency [2] | Potency [3] | Potency [4] | Potency [5]

Cc1cc(Nc2ccc(NC(=O)c3ccc(Nc4ccnc5ccccc45)cc3)cc2)nc(N)n1
inactive: Potency [1] | Potency [2] | Potency [4] | Potency [5]

Cc1cnc(Nc2ccc(F)cc2Cl)nc1-c1c[nH]c(C(=O)NC(CO)c2cccc(Cl)c2)c1 (stereo unspecified)
active: Potency [3] 2.67 µM
inactive: Potency [2] | Potency [4]

CC(C)(C)Nc1nc(Nc2ccc(C(N)=O)cc2)cc(N)c1C#N
inactive: Potency [1] | Potency [2] | Potency [4]

CC(C)C(CO)Nc1nc(Nc2cc(N)cc(Cl)c2)c2ncn(C(C)C)c2n1 (stereo unspecified)
inactive: Potency [1] | Potency [2] | Potency [4] | Potency [5]

CO/N=C(/C(=O)N[C@@H]1C(=O)N2C(C(=O)O)=C(Cn3ccc(=N)n3CCO)CS[C@H]12)c1csc(N)n1
inactive: Potency [2] | Potency [4] | Potency [5]

CN(C)CCCCC(=O)Nc1ccc(NC(=S)NC(=O)c2ccc(C(C)(C)C)cc2)cc1
inactive: Potency [2] | Potency [3] | Potency [4] | Potency [5]

Cc1ccc(S(=O)(=O)Cc2nc(-c3ccc(C(=O)NCc4cccnc4)cc3)oc2C)cc1
inactive: Potency [2] | Potency [3] | Potency [4] | Potency [5]

CC(Oc1ccc2[nH]nc(/C=C/c3cnn(CCO)c3)c2c1)c1c(Cl)cncc1Cl (stereo unspecified)
inactive: Potency [1] | Potency [2] | Potency [4]

COc1cccc2cc3c(c(O[C@@H]4O[C@H](CO[C@@H]5O[C@H](CO)[C@@H](O)[C@H](O)[C@H]5O)[C@@H](O)[C@H](O)[C@H]4O)c12)C(C)OC3=O (stereo partly specified)
active: Potency [1] 9.88 µM
inactive: Potency [2] | Potency [5]

CCCNc1ccc2ncc(-c3ccc4[nH]ncc4c3)n2n1
inactive: Potency [2] | Potency [4] | Potency [5]

CCC1=CC2CN(C1)Cc1c([nH]c3ccccc13)[C@@](C(=O)OC)(c1cc3c(cc1OC)N(C)[C@H]1[C@@](O)(C(=O)OC)[C@H](OC(C)=O)[C@]4(CC)C=CCN5CC[C@]31[C@@H]54)C2 (stereo partly specified)
inactive: Potency [1] | Potency [2] | Potency [4]

Nc1nc(-n2cc(C(=O)O)c(=O)c3cc(F)c(N4CC(O)C4)c(Cl)c32)c(F)cc1F
inactive: Potency [1] | Potency [2] | Potency [5]

CC1C=CC2CCCCC2C1CCC1CC(O)CC(=O)O1 (stereo unspecified)
inactive: Potency [1] | Potency [2] | Potency [4] | Potency [5]

CC(C)(C)c1ccc(S(=O)(=O)Nc2ccc(Cl)cc2C(=O)c2cc[n+]([O-])cc2)cc1
inactive: Potency [1] | Potency [2] | Potency [4] | Potency [5]

Cc1ccc(-c2ccc3c(ccc4sc5c(c43)NC[C@@H](C)NC5=O)n2)cn1
inactive: Potency [2] | Potency [3] | Potency [4] | Potency [5]

COc1cc2nc(N3CCC(N4CCCCC4)CC3)nc(NC3CCCCCC3)c2cc1OC
inactive: Potency [2] | Potency [3] | Potency [4] | Potency [5]

NCc1c[nH]c(=S)n1[C@@H]1CCc2c(F)cc(F)cc2C1
inactive: Potency [2] | Potency [4] | Potency [5]

CC(=O)N[C@@H](Cc1c[nH]c2ccccc12)C(=O)N[C@@H](CCC(=O)O)C(=O)N[C@@H](Cc1cnc[nH]1)C(=O)N[C@@H](CC(=O)O)C(=O)Nc1ccc2c(C(F)(F)F)cc(=O)oc2c1 (Ac-WEHD-{AFC})
inactive: Potency [2] | Potency [3] | Potency [4] | Potency [5]

CC/C=C\CC1C(=O)C=CC1(CCCCCCCC(=O)O)OC(C)=O (stereo unspecified)
inactive: Potency [1] | Potency [2] | Potency [4]

CC(=O)SCC(=O)c1ccc(NS(=O)(=O)c2ccc(OCCCN(C)C)cc2)nc1
inactive: Potency [1] | Potency [2] | Potency [4] | Potency [5]

CN(CCc1ccc(Nc2ncc(-c3cccnc3)s2)cc1)Cc1ccccc1
inactive: Potency [1] | Potency [2] | Potency [4]

C=C1C[C@]23C[C@H]1CC[C@H]2C1=C[C@H]2OC(=O)[C@@](C)([C@H]1[C@@H]3C(=O)O)[C@H]2O
inactive: Potency [1] | Potency [4] | Potency [5]

OC1CCC(Nc2ncc3nc(Nc4c(F)cc(F)cc4F)n([C@H]4CCOC4)c3n2)CC1 (stereo partly specified)
inactive: Potency [2] | Potency [4] | Potency [5]
active: Potency [1] 20.2 µM

O=[N+]([O-])c1cn2c(n1)OCC(OCc1ccc(OC(F)(F)F)cc1)C2 (stereo unspecified)
inactive: Potency [1] | Potency [2] | Potency [4] | Potency [5]

C/C(=C/CO)CC[C@@H]1[C@@](C)(O)CCC2C(C)(C)CCC[C@]21C (stereo partly specified)
inactive: Potency [1] | Potency [2] | Potency [4] | Potency [5]

COc1ccc2cc(C(C)C(=O)Oc3ccc(C(N)=S)cc3)ccc2c1 (stereo unspecified)
inactive: Potency [2] | Potency [3] | Potency [4] | Potency [5]

CCc1cnn2c(NCc3ccc[n+]([O-])c3)cc(N3CCCCC3CCO)nc12 (stereo unspecified)
inactive: Potency [1] | Potency [2] | Potency [4]

CCOc1ccc(NC(=S)N2CCC(C(O)(c3ccccc3)c3ccccc3)CC2)cc1
inactive: Potency [2] | Potency [3] | Potency [4] | Potency [5]

Cc1cc(=O)oc2c(C=O)c(O)ccc12
inactive: Potency [2] | Potency [4] | Potency [5]

C=C1CCCC2(C)CC3(OC)OC(=O)C(C)=C3CC12 (stereo unspecified)
inactive: Potency [1] | Potency [2] | Potency [3] | Potency [5]

CS(=O)(=O)NCC1CCC(Nc2nc3c(s2)CCSc2ccccc2-3)CC1 (stereo unspecified)
inactive: Potency [1] | Potency [2] | Potency [4] | Potency [5]
